Results as given in the antibiotic and cytotoxicity screens of Wong et al. (2023).
Out of some 39,000 compounds screened, about 3,300 (8.5%) were called active. The sample as a whole holds a higher share of actives than the screen did.

Test system: HepG2
Test: cytotoxicity call (relative viability < 0.9)
Conditions: 10 µM

Structure (SMILES) | cytotoxicity call
Cc1noc(C)c1NC(=O)N(C)C[C@@H]1Oc2c(NS(=O)(=O)c3cn(C)cn3)cccc2C(=O)N([C@H](C)CO)C[C@@H]1C | inactive
CC(C)N1C[C@@H](CN(C)Cc2ccc(Oc3ccccc3)cc2)Oc2c(NC(=O)c3ccncc3)cccc2C1=O | active
C[C@H]1CN([C@@H](C)CO)C(=O)c2cc(NS(=O)(=O)c3cccs3)ccc2O[C@H]1CN(C)Cc1ccncc1 | inactive
CN1C(=O)c2cc(NC(=O)c3cccs3)ccc2OC[C@@H]2O[C@H](CC(=O)NCC(F)(F)F)CC[C@@H]21 | inactive
Cc1noc(C)c1S(=O)(=O)Nc1ccc2c(c1)CC(=O)N([C@@H](C)CO)C[C@H](C)[C@H](CN(C)S(=O)(=O)c1ccc(F)cc1)O2 | inactive
OC[C@@H](O)[C@@H](O)[C@@H](O)/C=N/Nc1ccccc1 | inactive
COc1cc(/C=C/C(=O)C2=C(NCCc3ccccc3)S[C@H](c3ccc(O)c(OC)c3)CC2=O)ccc1O | inactive
COc1ccc(S(=O)(=O)N(C)C[C@@H]2Oc3ccc(NS(=O)(=O)c4ccccc4)cc3CC(=O)N([C@H](C)CO)C[C@H]2C)cc1 | inactive
C[C@@H]1CN([C@@H](C)CO)C(=O)c2cc(NC(=O)Nc3cccc4ccccc34)ccc2O[C@@H]1CN(C)Cc1ccc2c(c1)OCO2 | active
C[C@@H]1CN([C@@H](C)CO)C(=O)c2cccc(NC(=O)c3ccc(-c4nccs4)cc3)c2O[C@H]1CN(C)C(=O)Nc1ccc2c(c1)OCO2 | inactive
COC(=O)[C@H](Cc1ccccc1)N1CC2=C[C@H](C3CC3)n3c(=O)n(C)c(=O)n3[C@@H]2[C@H]1[C@H](O)Cc1ccccc1 | inactive
C[C@@H]1CN([C@@H](C)CO)C(=O)c2cc(NC(=O)Cc3ccccc3)ccc2O[C@H]1CN(C)Cc1ccc(C(=O)Nc2ccccc2N)cc1 | inactive
O=C1C[C@H](N2C(=O)CCC2=O)[C@@H]2CO[C@@H]1O2 | inactive
Cn1nnnc1NCc1ccccc1 | inactive
C[C@@H]1CN([C@H](C)CO)C(=O)c2cc(NS(=O)(=O)c3cn(C)cn3)ccc2O[C@@H]1CN(C)C(=O)Nc1ccccc1 | inactive
CCS(=O)(=O)N1C[C@]2(CCN(CC2)C(=O)Cc2ccccc2)c2c(n(c3cc(ccc23)OC)C)[C@@H]1CO | inactive
C[C@@H]1CN([C@@H](C)CO)C(=O)c2cc(NC(=O)C3CC3)ccc2O[C@@H]1CN(C)S(=O)(=O)c1cn(C)cn1 | inactive
C[C@@H]1CN([C@H](C)CO)C(=O)c2cc(NC(=O)Cc3cn(C)c4ccccc34)ccc2O[C@H]1CN(C)C(=O)Nc1ccc(C(F)(F)F)cc1 | active
C[C@@H]1CCCCO[C@@H](CN(C)Cc2ccc(C(=O)O)cc2)[C@H](C)CN([C@H](C)CO)C(=O)c2cc(NC(=O)c3ccccc3)ccc2O1 | inactive

Structure (SMILES) | cytotoxicity call
C/C=C/c1ccc2c(c1)O[C@H](CN(C)S(=O)(=O)c1ccc(F)cc1)[C@H](C)CN([C@H](C)CO)S2(=O)=O | inactive
COc1ccc(S(=O)(=O)N(C)C[C@@H]2OCCCC[C@@H](C)Oc3ccc(NS(C)(=O)=O)cc3C(=O)N([C@@H](C)CO)C[C@H]2C)cc1 | inactive
COc1cccc(NC(=O)N(C)C[C@@H]2Oc3cc(C#CC4(O)CCCC4)ccc3S(=O)(=O)N([C@@H](C)CO)C[C@H]2C)c1 | inactive
COC(=O)Nc1nc2ccc(Sc3ccccc3)cc2[nH]1 | active
C[C@@H]1CN([C@H](C)CO)C(=O)c2cc(C#CC3(O)CCCC3)cnc2O[C@H]1CN(C)C(=O)Cc1cccnc1 | inactive
C[C@@H]1CN([C@@H](C)CO)C(=O)c2cc(NC(=O)Nc3ccc(F)cc3)ccc2O[C@@H](C)CCCCO[C@H]1CN(C)Cc1ccc(Cl)c(Cl)c1 | inactive
NCc1cnc(Nc2ccccc2)nc1 | inactive
C[C@@H]1CN([C@@H](C)CO)C(=O)Cc2cc(NC(=O)Nc3ccc(F)cc3)ccc2O[C@H]1CN(C)Cc1ccc(C(F)(F)F)cc1 | active
N#C/C(=N\O)C(=O)c1ccco1 | inactive
Cc1ccc(S(=O)(=O)Nc2ccc3c(c2)CC(=O)N([C@@H](C)CO)C[C@@H](C)[C@@H](CN(C)Cc2ccc(C(F)(F)F)cc2)O3)cc1 | active
C[C@H](CO)N1C[C@H](C)[C@@H](CN(C)S(=O)(=O)c2cn(C)cn2)Oc2cc(C#Cc3ccccc3)ccc2S1(=O)=O | inactive
O=C(CCCCCCC(=O)Nc1ccc([C@H]2O[C@@H](CSc3nc4ccccc4o3)C[C@H](c3ccccc3)O2)cc1)NO | active
C[C@@H]1CN([C@H](C)CO)C(=O)c2cc(NC(=O)Nc3ccc4c(c3)OCO4)ccc2O[C@H]1CN(C)Cc1ccc(C(F)(F)F)cc1 | inactive
C[C@H](CO)N1C[C@H](C)[C@H](CN(C)Cc2ccc(C(F)(F)F)cc2)OCCCC[C@H](C)Oc2ccc(NS(=O)(=O)c3ccccc3)cc2C1=O | active
CO[C@@H]1CN(C)C(=O)c2cc(NS(C)(=O)=O)ccc2OC[C@H](C)N(C(=O)C2CCCCC2)C[C@@H]1C | active
C=C[C@H]1[C@H](O[C@H]2O[C@@H](CO)[C@@H](O)[C@@H](O)[C@@H]2O)OC=C(C(=O)OC)[C@H]1CCOC(=O)c1cc(O)c(O)c(O)c1 | inactive
C[C@@H]1CN([C@@H](C)CO)C(=O)c2cc(NS(=O)(=O)c3ccccc3)ccc2O[C@@H](C)CCCCO[C@H]1CN(C)C(=O)Nc1ccc(C(F)(F)F)cc1 | inactive
Cl.N=C(NN=Cc1ccc(Cl)cc1)NN=Cc1ccc(Cl)cc1 | inactive
C[C@H](CO)N1C[C@H](C)[C@@H](CN(C)S(=O)(=O)c2ccccc2)Oc2ncc(Br)cc2C1=O | inactive

Structure (SMILES) | cytotoxicity call
C[C@H](CO)N1C[C@H](C)[C@@H](CN(C)Cc2ccc(F)cc2)Oc2cc(C#CCN(C)C)ccc2S1(=O)=O | inactive
C[C@@H]1CCCCO[C@@H](CN(C)Cc2ccc(Cl)c(Cl)c2)[C@H](C)CN([C@@H](C)CO)C(=O)c2cc(NC(=O)Nc3ccc(C(F)(F)F)cc3)ccc2O1 | active
COc1ccc(S(=O)(=O)Nc2ccc3c(c2)C(=O)N([C@H](C)CO)C[C@@H](C)[C@@H](CN(C)Cc2ccc(C(F)(F)F)cc2)OCCCC[C@@H](C)O3)cc1 | active
Cc1noc(C)c1NC(=O)Nc1ccc2c(c1)C(=O)N([C@H](C)CO)C[C@H](C)[C@@H](CN(C)Cc1ccccc1)OCCCC[C@H](C)O2 | inactive
C[C@@H]1CN([C@H](C)CO)C(=O)c2cc(NC(=O)Nc3ccccc3)ccc2O[C@@H](C)CCCCO[C@@H]1CN(C)Cc1ccc(C(=O)O)cc1 | inactive
C=CC[C@H](CC(=O)N[C@@H](CO)Cc1ccccc1)C(=O)N[C@@H](COC(=O)[C@@H](CC=C)Cc1ccc(F)cc1)Cc1c[nH]c2ccccc12 | inactive
C[C@H]1CN([C@@H](C)CO)C(=O)Cc2cc(NC(=O)CCC(F)(F)F)ccc2O[C@@H]1CN(C)C(=O)Nc1cccc2ccccc12 | inactive
NS(=O)(=O)c1ccc(F)c([N+](=O)[O-])c1 | inactive
CN(C)CC#Cc1ccc([C@@H]2[C@H](CO)N3CCCCN(C(=O)CN(C)C)C[C@@H]23)cc1 | inactive
CC(C)NC(=O)Nc1ccc2c(c1)C(=O)N([C@H](C)CO)C[C@H](C)[C@@H](CN(C)Cc1ccc(Cl)c(Cl)c1)OCCCC[C@H](C)O2 | inactive
CC(C)N(C)C(=O)c1cccc(NC(=O)c2ccncc2)c1OCCCN(C)Cc1ccc(Oc2ccccc2)cc1 | inactive
CC(C)NC(=O)N[C@@H]1C=C[C@@H](CC(=O)NCCCN(C)C)O[C@@H]1CO | inactive
O=C(c1cccc2ccccc12)N(C1CCCC1)C1CCCC1 | inactive
Cc1ccc(S(=O)(=O)N(C)C[C@H]2OCCCC[C@@H](C)Oc3ccc(NC(=O)Nc4ccc(C(F)(F)F)cc4)cc3C(=O)N([C@H](C)CO)C[C@@H]2C)cc1 | inactive
C[C@H](CO)N1C[C@H](C)[C@H](CN(C)Cc2ccncc2)Oc2ccc(NC(=O)Nc3ccc(C(F)(F)F)cc3)cc2CC1=O | active
C[C@@H]1CN([C@@H](C)CO)C(=O)c2cccc(NS(=O)(=O)c3ccc(F)cc3)c2O[C@H]1CN(C)Cc1ccc(-c2ccccc2)cc1 | inactive
Cc1noc(C)c1NC(=O)Nc1ccc2c(c1)CC(=O)N([C@H](C)CO)C[C@H](C)[C@@H](CN(C)S(=O)(=O)c1cccs1)O2 | inactive
O=C(Nc1ccno1)NN1CCOCC1 | inactive
